In the library only some 4.2% were active in any assay of this set; here they are far more common.
12-LOX inh: Primary qHTS assay for inhibitors of human arachidonate 12S-lipoxygenase (ALOX12): Round 2 | Polyunsaturated fatty acid lipoxygenase ALOX12 (Homo sapiens), P18054 | purified 12hLO, xylenol orange hydroperoxide absorbance | Potency, µM (doses to about 108 µM), for inactives: top-dose activity change, negative = inhibition, hits mostly inhibitors | 580,000 tested, 1.1% active
Target sequence (P18054 whole entry, looked up): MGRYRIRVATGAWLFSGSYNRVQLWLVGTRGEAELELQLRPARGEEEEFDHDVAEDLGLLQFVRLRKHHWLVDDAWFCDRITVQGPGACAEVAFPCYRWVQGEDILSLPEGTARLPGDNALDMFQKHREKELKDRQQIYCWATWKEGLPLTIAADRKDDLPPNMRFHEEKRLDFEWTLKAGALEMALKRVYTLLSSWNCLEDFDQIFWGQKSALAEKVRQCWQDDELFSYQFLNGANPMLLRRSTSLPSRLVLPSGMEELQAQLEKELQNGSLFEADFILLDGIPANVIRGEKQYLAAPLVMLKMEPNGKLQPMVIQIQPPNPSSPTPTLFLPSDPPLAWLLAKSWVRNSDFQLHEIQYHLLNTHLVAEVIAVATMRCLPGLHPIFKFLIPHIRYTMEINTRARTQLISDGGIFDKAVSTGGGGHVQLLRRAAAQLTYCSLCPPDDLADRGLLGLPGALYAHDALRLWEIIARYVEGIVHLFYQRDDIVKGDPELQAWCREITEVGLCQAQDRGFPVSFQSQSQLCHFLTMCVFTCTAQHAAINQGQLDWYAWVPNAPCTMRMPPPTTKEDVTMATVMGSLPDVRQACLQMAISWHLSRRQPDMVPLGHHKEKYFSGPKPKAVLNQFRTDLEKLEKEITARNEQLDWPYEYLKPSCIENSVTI
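Hydroperoxide product was detected by ferrous iron/xylenol orange as the 573 to 405 nm absorbance ratio. Arachidonic acid at 40 uM (final) was turned over for 30 min at room temperature by 150 nM human 12hLO, pH 7.0 Hepes buffer, after 15 min compound preincubation.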
Sfp PPTase inh: qHTS Assay for Inhibitors of Bacillus subtilis Sfp phosphopantetheinyl transferase (PPTase); 4'-phosphopantetheinyl transferase ffp (Bacillus subtilis), Q9F4F7; Biochemical Sfp PPTase activity, qHTS; Potency, µM, without a hit: largest response in the series, negative = inhibition, hits mostly inhibitors; 310,000 tested, 3.5% active;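 also: the enzyme is Sfp with the accession as filed and its product quenches rhodamine fluorescence; 0% = enzyme reaction without inhibitor and -100% = no enzyme wells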
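Sfp 15 nM + cpd, 15 min RT; start w/ rhodamine-CoA 5 uM, BHQ-2-YbbR 12.5 uM (final); 50 mM Hepes pH 7.6, 10 mM MgCl2, 0.01% NP-40, 0.01% BSA; read 525/598 nm at 0 and 30 min.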
PLK1 PBD inh: qHTS for Inhibitors of PLK1-PDB (polo-like kinase 1 - polo-box domain): Primary Screen. Potency, µM, for inactives: max response, negative = inhibition, most hits filed as inhibitors. Serine/threonine-protein kinase PLK1 (Homo sapiens), P53350. Plk1 PBD binding of FITC phosphopeptide, fluorescence polarization. 360,000 tested, 2.8% active; also: series mostly up to about 57 µM; nearly all actives have a fitted effect of over 65% in size
VDR inhibitor: Inhibitors of the vitamin D receptor (VDR): qHTS; VDR-SRC2-3 peptide fluorescence polarization, 2 h; Potency, µM, without a hit: max response, negative = inhibition, actives largely listed as inhibitors; 400,000 tested, 0.93% active; AID 504847, 2011
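Signal is fluorescence polarization, reporting how far test compounds block the interaction of VDR with the SRC2-3 coregulator peptide after a 2 h room-temperature incubation.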
The depositor's hits bear a star; ? = inconclusive; . = no result given; ! = repeats disagree; [ ] = another dose, or the depositor's remark. Calls follow the shape of the dose curve; as a rule, active = well fitted curve in the direction sought with a large enough effect; inconclusive = small, poorly fitted or top-dose-only effect, or another doubt; inactive = no such curve, though single readings can be large; an effect the other way counts as inactive or inconclusive. Unless noted, % is scaled to controls: 0 for no effect and ±100 for the full control effect; potency is read from the fitted curve at half-maximal effect.

SMILES	12-LOX inh	Sfp PPTase inh	PLK1 PBD inh	VDR inhibitor
Cc1nn2cc(-c3ncc(C(F)(F)F)cc3Cl)cnc2c1Br	21%	12%	24µM*	-12%
COc1ccc(CCN(C)Cc2c(O)ccc3ccccc23)cc1OC	?	7%	21µM*	?
C=CCNC(=O)c1ccc(-c2ccc([N+](=O)[O-])cc2)o1	-2%	25µM*	?	-9%
COc1ccc(-c2cc(C(F)(F)F)nc(SCC(=O)NCc3ccco3)n2)cc1OC	?	-8%	-15%	-1%
COc1ccc(-c2nn(C)c3sc(C(=O)N4CCN(c5cccc(Cl)c5)CC4)cc23)cc1OC	-14%	.	.	-21%
Cn1c(Sc2ccc(C(=O)O)cc2[N+](=O)[O-])nnc1-c1ccccc1	0%	10%	4.2µM*	79µM*
CC(OC(=O)c1cc(=O)[nH]c2ccccc12)C(=O)Nc1ccccc1F (centres undefined)	?	.	-3%	-14%
Cn1c(=O)c2c(nc(SC3C(=O)CC(C)(C)CC3=O)n2C)n(C)c1=O	?	56µM*	-1%	9%
COc1ccc(CCN=C(N)NS(=O)(=O)c2ccc(OC)cc2)cc1	6%	18%	-3%	-2%
Cc1ccccc1S(=O)(=O)N1C(c2ccc(Cl)cc2)CC=C(C(=O)O)C1c1cccc(Cl)c1 (centres undefined)	?	.	27µM*	.
CCc1ccccc1NC(=S)N(CCN(C)C)C(C)c1ccccn1 (centres undefined)	22%	-26%	-2%	3%
Cc1cc(CNC(=O)c2cccc([N+](=O)[O-])c2C)c2ccccc2n1	-2%	17%	-3%	-10%
Cc1[nH][nH]c(=O)c1C(c1ccc(Cl)cc1)c1c(C)[nH][nH]c1=O	-6%	17%	30µM*	-7%
CCc1ccc(OCC(=O)Nc2ccc(S(=O)(=O)N3CCOCC3)cc2)cc1	?	.	0%	-15%
CCOc1ccc(S(=O)(=O)/N=C(/c2ccccc2)N(C)C)cc1	112%	17%	-1%	-4%
CN1C/C(=C/c2cccnc2)C(=O)/C(=C/c2cccnc2)C1	-1%	-9%	-13%	45µM*
O=C(O)/C(=C\c1ccc(F)cc1)c1ccc(-c2ccccc2)cc1	?	11%	24µM*	-17%
Cn1nc(-c2ccc(C(=O)Nc3ccc(F)cc3)cc2)c2ccccc2c1=O	?	-15%	-16%	-8%
C=CC[C@H](CC(=O)N[C@H](CO)Cc1ccccc1)C(=O)N[C@H](COC(=O)[C@@H](CC=C)CC(=O)OC(C)(C)C)Cc1c[nH]c2ccccc12	0%	.	5%	-4%
Cc1ccccc1-c1cncnc1NCc1ccccc1	?	-17%	.	-16%
CC1(C)OCC([C@H](O)C2=CCCCC2=O)CO1	.	10%	.	12%
COC(=O)CSc1nc(N)c2c3c(sc2n1)CCCCC3	10%	.	.	.
O=C(C1=C(O)C(=O)N(c2nncs2)C1c1ccccc1)c1cccs1 (centres undefined)	0.56µM*	.	.	.
C/C(=C\C(=O)c1ccc(F)cc1)NCc1ccc2c(c1)OCO2	40µM*	-7%	-5%	-2%
O=C1c2ccccc2C(Nc2ccc3c(c2)OCO3)N1Cc1ccc2c(c1)OCO2 (centres undefined)	-22%	?	-1%	5%
SMILES	12-LOX inh	Sfp PPTase inh	PLK1 PBD inh	VDR inhibitor
COc1ccc(CCNc2oc(COc3ccccc3Cl)nc2C#N)cc1OC	6%	5%	5%	-2%
O=C(C1=C(Nc2ccccc2)c2ccccc2S(=O)(=O)N1)c1ccccc1	2%	89µM*	-6%	-4%
Cc1cc(C)nc(SCC(=O)Nc2ncc3c(n2)CC(C)(C)CC3=O)n1	-12%	0%	0%	-15%
CCc1ccc2[nH]c(=O)c(CN(CCN(CC)CC)C(=S)NCc3ccco3)cc2c1	95%	79µM*	-4%	11%
Cc1ccc(N(C)C(=O)CN(C)S(=O)(=O)c2ccc3c(c2)n(C)c(=O)c(=O)n3C)cc1	2%	3%	-9%	-5%
COc1ccc(C(=O)COC(=O)C2CCC(=O)N2)cc1 (centres undefined)	-5%	19%	-4%	7%
COc1ccccc1N(Cc1cc2ccccc2[nH]c1=O)C(=O)c1ccccc1	-20%	.	.	.
CC(=O)OCC(=O)[C@@]1(O)CCC2C3CCC4=CC(=O)C=CC4(C)C3C(O)C[C@]21C (some centres undefined)	.	15%	.	1%
O=C(CCCC(=O)N/N=C\c1ccccn1)N/N=C\c1ccccn1	-23%	40µM*	-8%	-10%
COc1ccc(Cn2nnnc2C(c2cccs2)N2CCN(c3ccccc3)CC2)cc1 (centres undefined)	-10%	-3%	0%	10%
c1ccc(-c2nn3c(C4CCCCC4)nnc3s2)cc1	11%	-15%	-18%	-4%
COc1ccc2noc3c2c1C(=O)c1ccccc1-3	13%	.	0.38µM*	?
CS(=O)(=O)c1ccc(C(=O)N2CC(=O)Nc3ccccc32)cc1	-6%	7%	2%	18%
COc1cccc(NC(=O)C(NCC2CCCCC2)c2ccccc2)c1 (centres undefined)	?	50µM*	1%	17%
Cc1ccc(/C=N/n2c(C3CCCCC3)n[nH]c2=S)cc1	?	50µM*	?	-14%
O=C(N/N=C/c1ccncc1)c1cc([N+](=O)[O-])cc([N+](=O)[O-])c1O	50µM*	17%	-17%	3%
CC(=O)Nc1ccc(NS(=O)(=O)c2c(Cl)cccc2Cl)cc1	4%	79µM*	27µM*	-26%
COc1cc(OC)cc(C(=O)N2CCC3(CC2)NC(=O)N(Cc2ccccc2)C3=O)c1	8%	.	.	.
Cn1c(Cc2ccccc2)n[nH]c1=S	-5%	-9%	-2%	-12%
Cc1ccccc1-c1nnc2sc(NC(=O)c3ccc(F)cc3)nn12	32µM*	.	.	.
O=C(Cc1cccc(Cl)c1)N1CCCC(c2nn(-c3cccc(Cl)c3)c(=O)[nH]2)C1 (centres undefined)	16µM*	.	.	.
CC(C)CCc1noc(CN2CCCN(C(=O)c3ccco3)CC2)n1	4%	.	.	.
CC(=O)C1=C(C)N(Cc2ccc(Br)cc2)C(=S)NC1c1ccc(F)cc1 (centres undefined)	35µM*	.	.	.
CCOc1ccc2c(c1)C(C)=CC(C)(C)N2	?	?	-2%	45µM*!
CC(C)(C)N/N=C/c1cc(Cl)cc([N+](=O)[O-])c1O	16µM*	-10%	?	-18%
Cc1c(CC(=O)O)c(=O)oc2cc3occ(-c4ccc(F)cc4)c3cc12	0%	40µM*	2%	2%
COc1cc(C(=O)NC2CCN(C)CC2)ccc1Nc1ncc2c(n1)N(CCc1ccccc1)CCC(=O)N2C	-28%	.	-27%	0%
Cc1ccc(OCCn2c(=S)[nH]c3ccccc32)c(C(C)C)c1	32µM*	1%	-6%	?
COc1ccccc1NC(=S)NCCSc1ccc(C)cc1	45µM*	7%	-9%	-10%
BrC(=C\c1ccccc1)/C=N/n1cnnc1	-1%	-3%	-6%	-5%
